Measured values published in PubChem BioAssay.
For some assays here: Potency and affinity values are given separately. Active and inactive are the calls of the source. Unless noted, no rule for the calls is given here.

Experiments:
[1] = antimalarial activity against Dd2 strain (AID 2302;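 active = growth inhibition above 50% at the single 2 µM test dose, taken to imply half-maximal potency below 2 µM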;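 also: 0% = DMSO untreated growth and 100% = chloroquine plus artemisinin killed control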); conditions: P. falciparum Dd2 in RBCs, LDH growth readout, 72 h; at 2 µM; active compounds read high
[2] = human hepatoma cell viability loss – ATP luminescence, cytotoxicity control for P. falciparum antimalarial project, primary screen (AID 2303;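 active = inhibition above 50%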;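 also: 0% = DMSO wells and 100% = digitonin-killed cells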); conditions: HepG2 viability, 24-48 h, at 10 µM, active compounds read high
[3] = target: L-lactate dehydrogenase (Plasmodium falciparum (isolate CDC / Honduras)) (UniProt Q27743); assay: PfLDH activity inhibition – cell lysate, 3D7 strain, counter-screen for P. falciparum growth inhibition project (AID 2304);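 also: 0% = vehicle and 100% = reference inhibitor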; conditions: P. falciparum 3D7 crude extract, LDH APAD/NBT absorbance; at 2 µM; active compounds read high
L-lactate dehydrogenase (Plasmodium falciparum (isolate CDC / Honduras)), sequence (Q27743 whole entry, looked up): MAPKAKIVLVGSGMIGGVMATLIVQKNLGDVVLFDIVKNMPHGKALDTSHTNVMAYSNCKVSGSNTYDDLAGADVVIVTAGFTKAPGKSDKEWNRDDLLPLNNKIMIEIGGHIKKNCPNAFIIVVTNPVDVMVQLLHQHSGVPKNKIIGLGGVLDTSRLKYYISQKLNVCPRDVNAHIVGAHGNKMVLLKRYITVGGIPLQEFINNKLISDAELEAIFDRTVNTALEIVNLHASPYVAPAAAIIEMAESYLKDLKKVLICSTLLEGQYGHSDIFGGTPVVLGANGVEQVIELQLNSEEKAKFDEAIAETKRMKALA

[4] = inhibition of 3D7 malaria parasite growth – strain 3D7 (AID 2306);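 also: 0% = DMSO wells and 100% = chloroquine plus artemisinin control wells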; conditions: P. falciparum 3D7 erythrocytic growth, LDH absorbance, 72 h; at 2 µM; active compounds read high
[5] = target: Calcium-dependent protein kinase 1 (Plasmodium falciparum (isolate 3D7)) (UniProt P62344); assay: PfCDPK1 kinase inhibitors, biochemical, TCAMS library (AID 1159585; cut-off not given, nearly all actives have IC50 up to about 0.98 µM;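 also: inhibitors leave more ATP so luminescence rises with inhibition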); conditions: recombinant PfCDPK1, Kinase-Glo ATP depletion luminescence
Calcium-dependent protein kinase 1 (Plasmodium falciparum (isolate 3D7)), sequence (P62344 whole entry, looked up): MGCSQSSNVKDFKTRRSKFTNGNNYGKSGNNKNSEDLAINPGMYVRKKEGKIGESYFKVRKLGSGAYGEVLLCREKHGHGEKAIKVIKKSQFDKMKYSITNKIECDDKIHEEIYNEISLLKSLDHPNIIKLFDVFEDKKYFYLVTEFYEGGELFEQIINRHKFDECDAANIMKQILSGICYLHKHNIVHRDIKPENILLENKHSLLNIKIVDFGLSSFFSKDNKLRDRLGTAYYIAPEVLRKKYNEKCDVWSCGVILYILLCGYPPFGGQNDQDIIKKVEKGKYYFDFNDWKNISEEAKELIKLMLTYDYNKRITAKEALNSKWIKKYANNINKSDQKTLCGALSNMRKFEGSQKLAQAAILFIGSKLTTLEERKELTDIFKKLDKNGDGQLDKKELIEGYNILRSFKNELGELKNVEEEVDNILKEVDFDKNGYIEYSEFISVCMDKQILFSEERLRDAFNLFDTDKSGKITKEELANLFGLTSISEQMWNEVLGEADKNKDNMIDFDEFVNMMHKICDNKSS

[6] = target: Plasmodium falciparum protein kinase 6 (PK6, PF3D7_1337100) (UniProt Q8IDW1); assay: PfPK6 kinase inhibitors, biochemical, TCAMS library (AID 1159586); conditions: recombinant PfPK6, Kinase-Glo ATP depletion luminescence
Plasmodium falciparum protein kinase 6 (PK6, PF3D7_1337100), sequence (Q8IDW1 1-305): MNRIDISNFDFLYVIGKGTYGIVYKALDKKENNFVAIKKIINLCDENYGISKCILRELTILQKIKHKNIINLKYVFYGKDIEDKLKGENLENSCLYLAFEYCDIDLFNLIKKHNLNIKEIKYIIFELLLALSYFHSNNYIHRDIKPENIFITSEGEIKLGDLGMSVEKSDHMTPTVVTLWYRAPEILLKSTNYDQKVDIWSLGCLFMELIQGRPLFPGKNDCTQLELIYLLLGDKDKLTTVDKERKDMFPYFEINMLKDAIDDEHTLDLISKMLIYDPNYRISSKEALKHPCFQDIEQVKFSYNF

[7] = target: Protein kinase 7 (PK7), Plasmodium falciparum 3D7 (PF3D7_0213400) (UniProt Q7YTF7); assay: inhibition of Plasmodium PK7 catalytic activity – biochemical, TCAMS antimalarial set, Kinase-Glo luminescence (AID 1159587); conditions: recombinant PfPK7, Kinase-Glo ATP depletion luminescence
Protein kinase 7 (PK7), Plasmodium falciparum 3D7 (PF3D7_0213400), sequence (Q7YTF7 1-343): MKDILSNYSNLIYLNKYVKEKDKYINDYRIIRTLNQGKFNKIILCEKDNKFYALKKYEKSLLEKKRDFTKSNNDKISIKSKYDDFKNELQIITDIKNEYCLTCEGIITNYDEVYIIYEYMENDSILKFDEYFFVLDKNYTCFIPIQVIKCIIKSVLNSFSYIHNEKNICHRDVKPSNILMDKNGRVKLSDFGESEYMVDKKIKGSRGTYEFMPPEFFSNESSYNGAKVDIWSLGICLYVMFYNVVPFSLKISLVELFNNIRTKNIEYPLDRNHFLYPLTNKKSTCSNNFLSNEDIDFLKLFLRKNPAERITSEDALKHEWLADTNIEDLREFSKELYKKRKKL

[8] = target: Calcium-dependent protein kinase 4 (Plasmodium falciparum (isolate 3D7)) (UniProt Q8IBS5); assay: PfCDPK4 kinase inhibitors, biochemical, TCAMS library (AID 1159588; cut-off not given, nearly all actives have IC50 up to about 0.91 µM); conditions: recombinant PfCDPK4, Kinase-Glo ATP depletion luminescence
Calcium-dependent protein kinase 4 (Plasmodium falciparum (isolate 3D7)), sequence (Q8IBS5 whole entry, looked up): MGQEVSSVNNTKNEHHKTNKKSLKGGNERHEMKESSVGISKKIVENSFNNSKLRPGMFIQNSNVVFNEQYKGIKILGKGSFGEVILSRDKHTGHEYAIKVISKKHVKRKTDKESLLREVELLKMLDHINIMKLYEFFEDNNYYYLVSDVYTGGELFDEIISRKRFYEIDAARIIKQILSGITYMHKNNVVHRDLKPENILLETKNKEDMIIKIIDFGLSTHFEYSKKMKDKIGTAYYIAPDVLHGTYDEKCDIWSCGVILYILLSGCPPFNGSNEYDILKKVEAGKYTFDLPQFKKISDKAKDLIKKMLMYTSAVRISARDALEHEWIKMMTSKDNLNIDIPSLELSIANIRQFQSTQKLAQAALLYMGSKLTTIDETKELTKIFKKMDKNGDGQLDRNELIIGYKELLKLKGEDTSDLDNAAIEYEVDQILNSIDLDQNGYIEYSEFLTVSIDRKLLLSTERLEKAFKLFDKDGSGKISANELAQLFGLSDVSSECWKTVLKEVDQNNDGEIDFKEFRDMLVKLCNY

CN1CCN(CCCN(Cc2ccc(-c3ccc(CNCc4ccc5c(c4)OCO5)cc3)cc2)C(=O)Nc2ccccc2)CC1
inactive: inhibition [2] 36% | inhibition [3] -3% | outcome [5] | outcome [6] | outcome [7] | outcome [8]
active: growth inhibition [1] 77% | growth inhibition [4] 94%

Cc1[nH]c(C)c(-c2ccc(-c3ccccc3Cl)nc2)c(=O)c1Cl
inactive: inhibition [2] -1% | inhibition [3] -5% | outcome [5] | outcome [6] | outcome [7] | outcome [8]
active: growth inhibition [1] 97% | growth inhibition [4] 98%

CC1(C)CCCC(=Cc2ccc(Br)cc2)C1(O)Cn1ccnc1 (stereo not given)
active: growth inhibition [1] 69% | growth inhibition [4] 99%
inactive: inhibition [2] 7% | inhibition [3] 0% | outcome [5] | outcome [6] | outcome [7] | outcome [8]

CCOc1c(OC)ccc2c1CCN(CCN1CCC(CNC(=O)c3ccc(-c4ccc(C#N)cc4)cc3)CC1)C2
active: growth inhibition [1] 61% | growth inhibition [4] 92%
inactive: inhibition [2] 45% | inhibition [3] 7% | outcome [5] | outcome [6] | outcome [7] | outcome [8]

CC1(C)N=C(N)N=C(N)N1OCCCCON1C(N)=NC(N)=NC1(C)C
inactive: inhibition [3] 4% | outcome [5] | outcome [6] | outcome [7] | outcome [8]
active: growth inhibition [1] 95% | inhibition [2] 54% | growth inhibition [4] 97%

CCN(CCCN1CCCC1)c1cc(C)nc(Nc2ccc(Cl)cc2)n1
inactive: growth inhibition [1] 12% | inhibition [2] 5% | inhibition [3] 1% | outcome [5] | outcome [6] | outcome [7] | outcome [8]
active: growth inhibition [4] 100%

COc1cc(Nc2ccnc3ccc(C(F)(F)F)cc23)cc(OC)c1OC
active: growth inhibition [1] 100% | growth inhibition [4] 101%
inactive: inhibition [2] 15% | inhibition [3] 1% | outcome [5] | outcome [6] | outcome [7] | outcome [8]

O=C1C(c2ccccc2)=C(Nc2cccc(OC(F)(F)C(F)F)c2)c2ccccc21
inactive: inhibition [2] -5% | inhibition [3] 0% | outcome [5] | outcome [6] | outcome [7] | outcome [8]
active: growth inhibition [1] 96% | growth inhibition [4] 96%

CN(c1ccccc1C(=O)Nc1cc(Cl)ccc1Oc1ccccc1)S(=O)(=O)c1ccccc1
inactive: growth inhibition [1] 42% | inhibition [2] 47% | inhibition [3] 7% | outcome [5] | outcome [6] | outcome [7] | outcome [8]
active: growth inhibition [4] 99%

COc1ccc(OCC(O)CN(Cc2ccccc2OC)C(=O)Nc2ccc(Br)cc2)cc1 (stereo not given)
inactive: growth inhibition [1] 2% | inhibition [2] 8% | inhibition [3] 0% | outcome [5] | outcome [6] | outcome [7] | outcome [8]
active: growth inhibition [4] 97%

Cc1cccc2[nH]c(-c3cccc(-c4ccc(NC(=O)c5cnc[nH]5)cc4)c3)nc12
active: growth inhibition [4] 101%
inactive: growth inhibition [1] 48% | inhibition [2] 8% | inhibition [3] 3% | outcome [5] | outcome [6] | outcome [7] | outcome [8]

CC(C)(C)OC(=O)N1CCN(c2ccccc2NC(=O)c2cccc(C(F)(F)F)c2Oc2ccc(F)cc2)CC1
active: growth inhibition [4] 100%
inactive: growth inhibition [1] 9% | inhibition [2] 3% | inhibition [3] -8% | outcome [5] | outcome [6] | outcome [7] | outcome [8]

O=C(Nc1cc(F)cc(F)c1)N1CCOC(CCN2CCC3(CCc4ccccc43)CC2)(c2ccc(Cl)c(Cl)c2)C1 (stereo not given)
active: growth inhibition [1] 86% | growth inhibition [4] 100%
inactive: inhibition [2] 32% | inhibition [3] 4% | outcome [5] | outcome [6] | outcome [7] | outcome [8]

Cc1ccc(OC2CCN(CCCCC3(C)C(=O)Nc4ccccc43)CC2)cc1 (stereo not given)
inactive: growth inhibition [1] 2% | inhibition [3] -3% | outcome [5] | outcome [6] | outcome [7] | outcome [8]
active: inhibition [2] 63% | growth inhibition [4] 100%

Cn1c(=N)n(CC(=O)OCc2ccc(OCc3ccccc3)cc2)c2ccccc21
active: growth inhibition [1] 74% | growth inhibition [4] 100%
inactive: inhibition [2] 5% | inhibition [3] -5% | outcome [5] | outcome [6] | outcome [7] | outcome [8]

Cc1[nH]nc2cc(Nc3ccnc(Nc4ccc(CN5CCOCC5)cc4)n3)ccc12
inactive: growth inhibition [1] 5% | inhibition [2] 22% | inhibition [3] -4% | outcome [5] | outcome [6] | outcome [7] | outcome [8]
active: growth inhibition [4] 97%

O=C(Nc1ccc(C(=O)Oc2ccc3ccccc3c2)cc1)N[C@@H](Cc1ccc(O)cc1)C(=O)NC1CCN(Cc2ccc(O)cc2)C1 (stereo not given in full)
inactive: growth inhibition [1] 1% | inhibition [2] 1% | inhibition [3] -2% | outcome [5] | outcome [6] | outcome [7] | outcome [8]
active: growth inhibition [4] 86%

COc1ccc(-c2cc(C(=O)N[C@@H](Cc3ccccc3)C(=O)NCCN3CCCCC3)ccc2O)cc1
active: growth inhibition [4] 96%
inactive: growth inhibition [1] -3% | inhibition [2] -3% | inhibition [3] 1% | outcome [5] | outcome [6] | outcome [7] | outcome [8]

Cc1ccc(-c2ccc(Cl)cc2Oc2cnc(N)nc2N)o1
active: growth inhibition [4] 102%
inactive: growth inhibition [1] 3% | inhibition [2] 15% | inhibition [3] -2% | outcome [5] | outcome [6] | outcome [7] | outcome [8]

CC(C)COc1ccc(Cl)cc1Cc1ccc(-c2nc3c(F)c(F)ccc3[nH]2)o1
active: growth inhibition [1] 85% | growth inhibition [4] 94%
inactive: inhibition [2] 26% | inhibition [3] -1% | outcome [5] | outcome [6] | outcome [7] | outcome [8]

COc1ccc(Cl)cc1-c1nc(C(=O)NCCN2CCCCC2)c(C(C)C)s1
active: growth inhibition [4] 100%
inactive: growth inhibition [1] 37% | inhibition [2] 14% | inhibition [3] -3% | outcome [5] | outcome [6] | outcome [7] | outcome [8]

O=C1CCCN1CCCNCc1cccc(-c2cccc(-c3nc4ccc(C(F)(F)F)cc4[nH]3)c2)c1
inactive: inhibition [2] 28% | inhibition [3] -3% | outcome [5] | outcome [6] | outcome [7] | outcome [8]
active: growth inhibition [1] 90% | growth inhibition [4] 101%

O=C(Nc1cccc(-c2nn3ccccc3c2-c2ccnc(Nc3ccccc3)n2)c1)c1cc(F)ccc1F
active: growth inhibition [1] 75% | growth inhibition [4] 98%
inactive: inhibition [2] 8% | inhibition [3] 0% | outcome [5] | outcome [6] | outcome [7] | outcome [8]

CN1CCC(NCc2ccc(-c3cccc(-c4nc5ccccc5[nH]4)c3)cc2)CC1
inactive: inhibition [3] -5% | outcome [5] | outcome [6] | outcome [7] | outcome [8]
active: growth inhibition [1] 96% | inhibition [2] 50% | growth inhibition [4] 100%

CN1CCC(NCc2cccc(-c3nn(C)c4nc(NC5CCCC5)ncc34)c2)CC1
active: growth inhibition [4] 98%
inactive: growth inhibition [1] 44% | inhibition [2] 1% | inhibition [3] -2% | outcome [5] | outcome [6] | outcome [7] | outcome [8]

CCCC(=O)Nc1ccc(Cl)c(NC(=O)COc2cc(C)ccc2C(C)C)c1
active: growth inhibition [1] 67% | growth inhibition [4] 87%
inactive: inhibition [2] 2% | inhibition [3] 0% | outcome [5] | outcome [6] | outcome [7] | outcome [8]

CN1CCC(Oc2ccc(CN3CC[C@H](NC(=O)c4cc(F)cc(F)c4)C3)c3ccccc23)C1 (stereo not given in full)
inactive: growth inhibition [1] 23% | inhibition [2] 26% | inhibition [3] 5% | outcome [5] | outcome [6] | outcome [7] | outcome [8]
active: growth inhibition [4] 98%

NC1=NC(c2ccccc2)N(OCc2ccccc2)C(N)=N1 (stereo not given)
inactive: growth inhibition [1] 21% | inhibition [2] 5% | inhibition [3] -6% | outcome [5] | outcome [6] | outcome [7] | outcome [8]
active: growth inhibition [4] 96%

COc1ccc(S(=O)(=O)NCCC2CCN(CCCCCNC(=O)C=Cc3ccc(Cl)c(Cl)c3)CC2)cc1
inactive: growth inhibition [1] -2% | inhibition [2] 36% | inhibition [3] 5% | outcome [5] | outcome [6] | outcome [7] | outcome [8]
active: growth inhibition [4] 87%

Cc1ccc(-n2c(Cc3cccc4ccccc34)nnc2SCCC#N)c(C)c1
inactive: inhibition [2] 0% | inhibition [3] -7% | outcome [5] | outcome [6] | outcome [7] | outcome [8]
active: growth inhibition [1] 98% | growth inhibition [4] 95%

CCCNCc1ccc(-c2ccc(CN(CCOC)C(=O)c3ccc([N+](=O)[O-])c(C)c3)cc2)nc1
inactive: growth inhibition [1] 23% | inhibition [2] 2% | inhibition [3] 1% | outcome [5] | outcome [6] | outcome [7] | outcome [8]
active: growth inhibition [4] 97%

CS(=O)(=O)N1CC2(CCN(CCC(NC(=O)Nc3ccccc3)c3ccc(Cl)c(Cl)c3)CC2)c2ccccc21 (stereo not given)
active: growth inhibition [1] 72% | growth inhibition [4] 99%
inactive: inhibition [2] 23% | inhibition [3] 5% | outcome [5] | outcome [6] | outcome [7] | outcome [8]

COc1ccccc1-c1csc(C(=O)NC2CCCCN(Cc3ccc(C(C)(C)C)cc3)C2)c1 (stereo not given)
active: growth inhibition [4] 99%
inactive: growth inhibition [1] 8% | inhibition [2] 13% | inhibition [3] -5% | outcome [5] | outcome [6] | outcome [7] | outcome [8]

COc1cccc2cc(C(=O)N[C@@H](CC(C)C)C(=O)N[C@H](/C=N/N(C)C(=O)OC(C)(C)C)CC(=O)OC(C)(C)C)oc12
active: growth inhibition [1] 67% | growth inhibition [4] 87%
inactive: inhibition [2] 5% | inhibition [3] -8% | outcome [5] | outcome [6] | outcome [7] | outcome [8]

COC(=O)c1cccc(CNCc2ccc(-c3cccc(-c4nc5c(C)cccc5[nH]4)c3)cc2)c1
active: growth inhibition [1] 84% | growth inhibition [4] 102%
inactive: inhibition [2] -7% | inhibition [3] 7% | outcome [5] | outcome [6] | outcome [7] | outcome [8]

CC(=O)OCCN1C(=O)c2ccc3c4c(ccc(c24)C1=O)C(=O)N(CCOC(C)=O)C3=O
inactive: growth inhibition [1] 1% | inhibition [2] 2% | inhibition [3] 3% | outcome [5] | outcome [6] | outcome [7] | outcome [8]
active: growth inhibition [4] 94%

CCOc1cc(CC)ccc1C1CCN(CCN2CCC(NC(=O)c3ccc(-c4ccc(C(C)=O)cc4)cc3)CC2)CC1
inactive: growth inhibition [1] 8% | inhibition [2] 25% | inhibition [3] -1% | outcome [5] | outcome [6] | outcome [7] | outcome [8]
active: growth inhibition [4] 100%

O=C(/C=C/c1ccc(Cl)c(Cl)c1)NCCCCCN1CCC(NC(=O)Nc2cccc(F)c2)CC1
active: growth inhibition [4] 100%
inactive: growth inhibition [1] 6% | inhibition [2] 30% | inhibition [3] 2% | outcome [5] | outcome [6] | outcome [7] | outcome [8]

COc1ccc(-c2cccc(NC(=O)c3ccccc3)c2)cc1CN1CCCN(C)CC1
inactive: growth inhibition [1] 25% | inhibition [2] 22% | inhibition [3] -7% | outcome [5] | outcome [6] | outcome [7] | outcome [8]
active: growth inhibition [4] 98%

CCNCc1ccc(-c2cc3ncnc(Nc4ccc(OCc5cccc(F)c5)c(Cl)c4)c3s2)[nH]1
active: growth inhibition [1] 74% | growth inhibition [4] 103%
inactive: inhibition [2] 22% | inhibition [3] 6% | outcome [5] | outcome [6] | outcome [7] | outcome [8]
